For 103 compounds, outcome results are on record in PubChem BioAssay AID504843 (Broad Institute, 2011).

Molecules are shown by their SMILES. The campaign covered roughly 1,200 compounds. About 360 (30%) were called active. The rule behind the calls is not given here. Not all results are given here. Measured potencies and affinities stand elsewhere.

The nature of the assay: bacterial growth inhibition, dose response, counter-screen, BacTiter-Glo luminescence, cherry-picked samples (AID 504843).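 Note: growth measured after 8 h incubation at 30 °C.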 The conditions noted are these: BacTiter-Glo ATP luminescence; series mostly up to 15 µM.
Regarding `NS(=O)(=O)c1ccc(CCNc2nc(C(F)(F)F)nc3ccccc23)cc1`, the call was inactive.

Turning to `Cc1ccnc(NC(c2cccnc2)c2ccc3cccnc3c2O)c1` (stereo not drawn), the result was inactive.

Turning to `O=C1CN(C(=O)COC(=O)c2cc(S(=O)(=O)N3CCOCC3)ccc2Cl)c2ccccc2N1`, the outcome was inactive.

For the compound `CCCOc1cc(C)c(S(=O)(=O)N2CCN(C)CC2)cc1C`, the result was inactive.

With `Cc1ccc(C)c(NC(=S)N(CCc2ccncc2)C(C)C)c1`, the result was inactive.

With `CC(C)Cc1ccc(CN2CCCC(NC(=O)Cn3cnnn3)C2)cc1` (stereo not drawn), the outcome was inactive.

For the compound `COCc1cc(CNC(=O)C2CCC(=O)N(Cc3ccccc3OC)C2)[nH]n1` (stereo not drawn), the compound was called inactive.

As to `COc1cccc(CN2CC(C(=O)NCCOc3cccnc3)CCC2=O)c1` (stereo not drawn), the compound was classed as inactive.

In the case of `CC(C)C[C@@H](CN1CCC[C@@H]1CN1C(=O)C(=O)NC[C@@H]1Cc1ccccc1)N1C[C@H](Cc2ccc(O)cc2)N(CC2CCCCC2)C(=O)C1=O`, the compound was called inactive.

Turning to `Cc1cc(Nc2nc3ccccc3nc2Cl)n(-c2ccccc2C)n1`, the call was inactive.

`Cc1cc(C)cc(CSc2nnc(C)c(=O)[nH]2)c1`: the compound was called inactive.

With `Cc1ccc(C)n1-c1ccc(-c2ccnc(N)n2)cc1`, the call was inactive.

Turning to `COc1ccc(S(=O)(=O)N(C)c2ccc(C(=O)N3CCOCC3)cc2)cc1`, the call was inactive.

On to `O=C(CCNS(=O)(=O)c1ccccc1C(F)(F)F)NCCCN1CCOCC1`, for which the result was inactive.

As for `COc1cccc(CNC(=O)CN2C(=O)CCSc3ccc(S(=O)(=O)N4CCCC4)cc32)c1`, the outcome was inactive.

For the compound `COc1ccc(-n2c(O)c(/C=N/NS(=O)(=O)c3cccc([N+](=O)[O-])c3)c3ccccc3c2=O)cc1OC`, the compound was classed as inactive.

In the case of `COC(=O)/C(=C/c1ccco1)NC(=O)c1ccccc1`, the result was inactive.

Take `O=C(N/C(=C/c1cccc([N+](=O)[O-])c1)C(=O)N1CCOCC1)c1ccc(Br)cc1`: the outcome was inactive.

As to `Nc1cc(OC(=O)c2ccc(F)cc2)nn1S(=O)(=O)c1ccc(F)cc1`, the outcome was inactive.

Consider `CCc1nc2ccccc2c(C(=O)OC2CCOC2=O)c1C` (stereo not drawn), for which the result was inactive.

`O=C(O)c1cccc(NC(=O)c2ccccc2)c1`: the result was inactive.

In the case of `c1ccc(NC(=NCc2ccco2)c2ccccc2)cc1`, the compound was called inactive.

As for `CC(C)c1c(C(=O)N/N=C/C2CC=CCC2)nnn1-c1nonc1N` (stereo not drawn), the compound was called inactive.

Turning to `O=C(CN1CCN(c2ccccc2F)CC1)NC(=O)NCc1ccccc1`, the result was inactive.

Turning to `O=C(O)c1ccc(CSc2nnc(-c3ccncc3)n2-c2ccc(Cl)cc2)cc1`, the compound was called inactive.

Consider `Cc1nc(N2CCN(S(=O)(=O)c3ccc(Br)cc3)CC2)c2c(C)c(C)sc2n1`, for which the result was inactive.

Turning to `CCCc1cc(=O)[nH]c2nnc(SCC(=O)Nc3ccc4c(c3)OCCO4)n12`, the compound was classed as inactive.

Regarding `COC(=O)c1sc(NC(=O)CSc2nnnn2-c2ccc(C)cc2C)nc1C`, the call was inactive.

For `COc1ccccc1NS(=O)(=O)c1ccc2[nH]c(=S)oc2c1`, the compound was called inactive.

Consider `c1ccc(C2NCCc3ccccc32)cc1` (stereo not drawn), for which the outcome was inactive.

With `CCOc1ccc2nc(NC(=O)CN3CCC(n4nnc5cc(F)ccc54)CC3)sc2c1`, the compound was called inactive.

On to `Cc1cc(C)c2oc(=O)cc(CN3CCN(Cc4ccc5c(c4)OCO5)CC3)c2c1`, for which the compound was called inactive.

`O=C(Nc1ccc(Oc2ccccc2)nc1)C1CCCCN1Cc1ccc(OCCO)cc1` (stereo not drawn): the compound was classed as inactive.

In the case of `CCC1CCCCN1Cc1nc2c(c(=O)n(C)c(=O)n2C)n1CCCc1ccccc1` (stereo not drawn), the outcome was inactive.

On to `COCCCNc1nc2c(c(=O)[nH]c(=O)n2C)n1CC(O)COc1cccc(C)c1` (stereo not drawn), for which the call was inactive.

Consider `COCCn1c(-c2cccc([N+](=O)[O-])c2)nc2c1c(=O)[nH]c(=O)n2Cc1ccccc1`, for which the outcome was inactive.

Regarding `CCCNc1nc2c(c(=O)[nH]c(=O)n2C)n1CCCc1ccccc1`, the outcome was inactive.

`CC(C)c1ccc(OCC(=O)NC2=NCCS2)cc1`: the outcome was inactive.

For the compound `COc1ccc(-c2noc(CSc3nnc(-c4ccncc4)n3-c3ccc(F)cc3)n2)cc1OC`, the compound was classed as inactive.

With `CCCCN1CC(COCc2ccccc2)Oc2cccc(N3CCCC3)c2S1(=O)=O` (stereo not drawn), the result was inactive.

In the case of `S=C(NCCCn1ccnc1)Nc1cccc(Cl)c1`, the outcome was inactive.

Regarding `O=C(CCCCCNC(=O)c1ccccc1)C[N+](=O)[O-]`, the compound was classed as inactive.

Consider `CN1CC(c2ccccc2Cl)C2(COc3ccccc3C2=O)C12C(=O)Nc1ccccc12` (stereo not drawn), for which the call was inactive.

With `CCC1=C(c2ccc(C)cc2)S(=O)(=O)N=C1N1CCC(C(=O)NCCCN2CCCCC2C)CC1` (stereo not drawn), the compound was called inactive.

As for `COc1ccc2[nH]c3c(=O)n(CCN4CCOCC4)cnc3c2c1`, the call was inactive.

For the compound `O=C1/C(=C/c2cccnc2)Oc2cc(OS(=O)(=O)c3ccccc3)ccc21`, the result was inactive.

For `CN(C)C(=S)Nc1ccc2ccccc2c1`, the result was inactive.

Consider `COc1ccc(NS(=O)(=O)c2ccc(NC(=O)Cc3cccs3)cc2)cc1`, for which the result was inactive.

For the compound `CCN(CC)C(=O)Cn1cc(C(=O)C(=O)NCCCn2ccnc2)c2ccccc21`, the compound was classed as inactive.

As to `O=C(NCC1CCCO1)C(c1cccs1)N(C(=O)c1ccc(CN2CCOCC2)o1)c1ccc(Cl)cc1` (stereo not drawn), the compound was called inactive.

In the case of `O=C1CCCC2=C1C(c1cccs1)CC(=O)N2c1ccc(F)cc1` (stereo not drawn), the compound was called inactive.

Take `O=C1CCCC2=C1CC(C(=O)OCc1ccccc1)C(=O)N2Cc1ccccc1` (stereo not drawn): the compound was classed as inactive.

Turning to `Cc1ccc[n+](CC(=O)c2cc3ccccc3oc2=O)c1`, the outcome was inactive.

Regarding `O=C1Nc2ccc(S(=O)(=O)NCCCO)c3cccc1c23`, the compound was classed as inactive.

As to `Cc1ccc(S(=O)(=O)Nc2c(C)n(C)n(-c3ccccc3)c2=O)cc1C(=O)NCc1ccco1`, the call was inactive.

Consider `Cc1ccc(C(=O)CN2/C(=C(\O)c3ccccc3)C(=O)c3ccccc3S2(=O)=O)c(C)c1`, for which the call was inactive.

For `CCn1c(C)nc2cc(C(=O)N/N=C/c3ccc(OC)c(O)c3)ccc21`, the result was inactive.

For the compound `O=C(Cc1ccccc1)Nc1ccc2oc(=O)ccc2c1`, the compound was classed as inactive.

Turning to `COc1cccc(-c2nn(-c3ccccc3)cc2CN(C)C(C)c2ccncn2)c1` (stereo not drawn), the compound was called inactive.

On to `O=S(=O)(N1CCCCC1)N1CCN(c2ccccc2F)CC1`, for which the compound was classed as inactive.

With `CCOC(=O)c1cnn(-c2cc(C)c3ccccc3n2)c1N`, the result was inactive.

On to `O=C(CSc1cccc2cccnc12)N/N=C/c1ccncc1`, for which the call was inactive.

In the case of `CCn1nc(-c2ccccc2)c2nc3ccccc3nc21`, the result was inactive.

On to `Cc1cc(C(F)F)n2nc(C(=O)Nc3c(F)cc(F)cc3Br)nc2n1`, for which the compound was classed as inactive.

On to `Cn1c(N)c(C(=O)COC(=O)c2nc(Cl)ccc2Cl)c(=O)n(C)c1=O`, for which the result was inactive.

For `CC(C)N(c1ccccc1)c1ccc(NC(=O)COC(=O)CCN2C(=O)c3cccc([N+](=O)[O-])c3C2=O)cc1`, the compound was classed as inactive.

Take `CN1CCCC(OC(=O)CCCCC(=O)OC2CCCN(C)C2)C1` (stereo not drawn): the outcome was inactive.

`O=C(NCc1cccs1)Nc1cccc(Cl)c1`: the call was inactive.

Turning to `O=C(CN1CCC(c2nc3ccccc3s2)CC1)NCc1cccs1`, the compound was classed as inactive.

For `COc1cc(/C=C2\C(=N)N3N=C(S(C)(=O)=O)SC3=NC2=O)ccc1OS(=O)(=O)c1ccc(C)cc1`, the call was inactive.

With `COc1ccccc1NC(=O)C1=C(C)Nc2ncnn2C1c1ccc(C)o1` (stereo not drawn), the compound was called inactive.

On to `Cc1cc(C(=O)CSc2nnc(-c3ccc4c(c3)OCO4)o2)c(C)n1-c1ccc(F)cc1`, for which the compound was called inactive.

With `Cc1cccc2c1cnn2C(=O)CCC(=O)N1CC(C)CC(C)C1` (stereo not drawn), the compound was called inactive.

Consider `CCC(C)N1CCC2(CC1)N=c1c(c3c4c5c(C)c(O)c3c(O)c1=NC(=O)C(C)=CC=C[C@H](C)[C@H](O)[C@@H](C)[C@@H](O)[C@@H](C)[C@H](OC(C)=O)[C@H](C)[C@@H](OC)C=CO[C@@](C)(O5)C4=O)N2` (stereo partly drawn), for which the outcome was inactive.

In the case of `O=C(Nc1cccc(NC(=O)c2cccnc2)c1)c1ccccc1`, the compound was classed as inactive.

Regarding `O=C(Nc1ccncc1)c1ccc(Cl)c(Cl)c1`, the outcome was inactive.

`NC(=O)C1CCN(C(=O)c2ccco2)CC1`: the compound was called inactive.

Regarding `Cc1ccc2c(C)nc(/N=C(\N)NC(=O)N3c4ccccc4Sc4ccccc43)nc2c1`, the compound was called inactive.

On to `CNC(=O)C(=O)NCCN1CCN(S(=O)(=O)c2ccc3ccccc3c2)CC1`, for which the compound was called inactive.

Take `O=C(CCc1nnc2ccc(NCc3ccco3)nn12)N1CCN(c2ccccc2)CC1`: the compound was called inactive.

For `O=C(CCSc1ccccc1)N1CCN(C(=O)c2ccco2)CC1`, the compound was called inactive.

In the case of `CC(=O)c1ccc(-c2cccc(-c3nc4ccccn4c3NC3CCCCC3)c2)cc1`, the compound was called inactive.

Consider `CCOC(=O)c1sc(NC(=O)CCN2C(=O)c3cccc([N+](=O)[O-])c3C2=O)c(C(=O)OCC)c1C`, for which the compound was called inactive.

With `C#CCn1c(O)c(N=NC(=O)C(O)c2ccccc2)c2ccccc21` (stereo not drawn), the outcome was inactive.

With `COc1ccc(C(=O)Nc2c3c(nn2-c2ccc(Cl)cc2)CS(=O)(=O)C3)cc1`, the result was inactive.

As to `c1ccc(Nc2nc(Nc3ccccc3)nc(N3CCNCC3)n2)cc1`, the call was inactive.

Turning to `Cc1ccc(Nc2nnns2)cc1C`, the result was inactive.

On to `Cc1cc(=O)oc2cc(O)cc(O)c12`, for which the result was inactive.

`O=C(Nc1nnc(S(=O)(=O)N2CCCCCC2)s1)c1ccccc1Br`: the compound was classed as inactive.

As for `CSc1ccccc1OCc1cc(C(=O)N(C)Cc2c(C)n[nH]c2C)no1`, the compound was called inactive.

For `CCc1ccc2c(CSc3nnnn3C)cc(=O)oc2c1`, the result was inactive.

Regarding `Cc1ncc(CN2CCN(CCC(C)C)C(CCO)C2)s1` (stereo not drawn), the call was inactive.

Take `CC(=O)C1C(c2ccc(Cl)cc2)NC(=O)NC1(O)C(F)(F)F` (stereo not drawn): the outcome was inactive.

With `Cc1cc(=O)[nH]c(Sc2c(-c3ccccc3)c3ccccc3[nH]c2=O)n1`, the compound was called inactive.

Consider `Cc1cc(C)n(CCC(=O)N/N=C/c2c(O)ccc3ccccc23)n1`, for which the compound was called inactive.

As to `COC(=O)[C@H]1[C@H]2C[C@H]3c4[nH]c5ccccc5c4CCN3C[C@@H]2CC[C@@H]1O`, the result was inactive.

In the case of `CCC(=O)NC(c1ccccc1Cl)c1c(O)ccc2ccccc12` (stereo not drawn), the call was inactive.

`Cc1ccsc1C1C(C#N)=C(N)OC2=C1C(=O)CC(C)C2` (stereo not drawn): the outcome was inactive.

Take `COc1cccc(C2CC(c3c(-c4ccccc4)c4cc(Cl)ccc4[nH]c3=O)=NN2S(C)(=O)=O)c1OC` (stereo not drawn): the call was inactive.

Regarding `CCn1c(SCC(=O)Nc2ccc(F)cc2)nnc1-c1cnccn1`, the outcome was inactive.

Regarding `CNC1=CC(=O)CC(c2ccccc2)C1` (stereo not drawn), the compound was called inactive.

As for `COc1ccc(OCc2nnc3n2N=C(c2ccccc2)C(CC(=O)O)S3)cc1` (stereo not drawn), the result was inactive.

Regarding `Cn1cccc1CNCC(O)c1ccccc1` (stereo not drawn), the outcome was inactive.
